# Inconclusive results are not listed. A call without a number means that no potency is given here. Activity calls are given as the source filed them. Unless noted, the call rests on the fitted dose curve; in most records, active means well fitted curve in the direction sought with a large enough effect; inconclusive means small, poorly fitted or top-dose-only effect, or another doubt; inactive means no such curve, though single readings can be large; an effect the other way counts as inactive or inconclusive.
# Tests used:
# [1] = target: Cytochrome P450 2D6 (Homo sapiens) (UniProt P10635); assay: Cytochrome P450 family 2 subfamily D member 6 (CYP2D6) small molecule antagonists: luciferase biochemical (cell-free) qHTS assay (AID 1645840; active means well fitted curve in the direction sought with a large enough effect in the repeat runs; an effect the other way counts as inactive or inconclusive; further: nearly all actives have a fitted effect of over 55% in size)
# Method in brief: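 P450-Glo luminescent screen: recombinant CYP2D6 enzyme–proluciferin substrate mix preincubated with compound 10 min at room temperature, then NADPH regeneration added for 1 h at room temperature. Detection reagent added for 20 min; luciferin light read as relative luminescence units.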
# [2] = Primary qHTS for inhibitors of nuclear receptor binding SET domain protein 2 (NSD2) in an isogenic RCH-ACV NSD2 p.E1099K mutant (9B) (AID 1645876); further: potency means the concentration at half of the fitted maximal effect; nearly all actives have a fitted effect of over 70% in size
# [3] = target: Catechol O-methyltransferase (Homo sapiens) (UniProt P21964); assay: Confirmatory Screen for Target Class Profiling of Small Molecule Inhibitors of Methyltransferases (AID 1745852; calls by dose curve; further: potency means the concentration at half of the fitted maximal effect); conditions: MTase-Glo luminescence, SAH detection, recombinant enzyme; measured here: COMT max response; stronger effect = lower value
# [4] = target: Guanidinoacetate N-methyltransferase (Homo sapiens) (UniProt Q14353); assay: as above; conditions: MTase-Glo luminescence, SAH detection, recombinant enzyme; activity change, negative = inhibition: at 57.3 µM (top of the series)
# [5] = target: Nicotinamide N-methyltransferase (Homo sapiens) (UniProt P40261); assay: as above; conditions: MTase-Glo luminescence, SAH detection, recombinant enzyme; measured here: NNMT max response; stronger effect = lower value
# [6] = target: Phenylethanolamine N-methyltransferase (Homo sapiens) (UniProt P11086); assay: as above; conditions: MTase-Glo luminescence, SAH detection, recombinant enzyme; measured here: PNMT max response; stronger effect = lower value
# [7] = NCATS anti-infectives library activity on the primary C. elegans qHTS viability assay (AID 1745855; calls by dose curve)
# Method in brief: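 Viability read-out is GFP fluorescence of PE254-GFP-FLuc C. elegans, measured by laser cytometry (488 nm) at day 0, 3 and 7. Ten L1 worms per well were incubated 7 days at 21 °C with compounds and bacterial capsules in S medium.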
# [8] = Viability counterscreen for agonist of constitutive androstane receptor (CAR) against the NCATS DSHEA and TCM libraries (AID 1794838);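 further: HepG2 cells with CYP2B6 reporter and hCAR plus 0.75 µM PK11195 antagonist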
# Method in brief: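 In agonist mode, PK11195 is added at 0.75 uM final to HepG2-CYP2B6-hCAR cells dosed with test substances. Cultures incubate 24 h at 37C before a protease-based fluorogenic viability readout.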
# [9] = HepG2 viability counterscreen (readout 2: ATP content) against the NCATS DSHEA and TCM libraries (AID 1794840);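 further: HepG2 cells exposed to substances for about 24 h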
# Method in brief: (§1)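 Cytotoxicity was assessed in HepG2 cells plated at 1,000 cells/well and exposed for about 24 hours to a concentration series. Protease activity and ATP content were measured sequentially in each well.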
# [10] = HepG2 viability counterscreen (readout 1: protease activity) against the NCATS DSHEA and TCM libraries (AID 1794841);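 further: cells exposed to compounds for about 24 h before the protease read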
# Method in brief: as §1
# [11] = target: Cytochrome P450 3A4 (Homo sapiens) (UniProt P08684); assay: qHTS for inhibitors of CYP3A4 against the NCATS DSHEA and TCM libraries (AID 1919971); conditions: recombinant CYP3A4 enzyme activity, luminescence qHTS; further: potency means the concentration at half of the fitted maximal effect
# Method in brief: (§2)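 Read-out is luminescence after P450-Glo detection (30 min, RT). Before that: 15 min compound–enzyme preincubation, then 30-45 min reaction with 1x NADPH regeneration solution, substrate concentration isoform-specific.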
# [12] = target: Cytochrome P450 2D6 (Homo sapiens) (UniProt P10635); assay: qHTS for inhibitors of CYP2D6 against the NCATS DSHEA and TCM libraries (AID 1919972); further: potency means the concentration at half of the fitted maximal effect
# Method in brief: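 Luminescent P450-Glo read-out of CYP2D6 turnover of a luciferin substrate after NADPH-driven reaction of 30-45 min at room temperature. Compounds were first preincubated 15 min with enzyme at titrated concentrations; quinidine was the intraplate control.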
# [13] = target: Cytochrome P450 2C9 (Homo sapiens) (UniProt P11712); assay: qHTS for inhibitors of CYP2C9 against the NCATS DSHEA and TCM libraries (AID 1919973); further: potency means the concentration at half of the fitted maximal effect
# Method in brief: as §2
# [14] = target: Cytochrome P450 2C19 (Homo sapiens) (UniProt P33261); assay: qHTS for inhibitors of CYP2C19 against the NCATS DSHEA and TCM libraries (AID 1919974); conditions: CYP2C19 enzyme inhibition, luminescence qHTS;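 further: luminescence from luciferin released by CYP2C19 oxidation of a pro-luciferin substrate; potency means the concentration at half of the fitted maximal effect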
# Method in brief: as §2
# [15] = KB-3-1 P-gp reporter qHTS against the NCATS DSHEA and TCM libraries (AID 1919975)
# Method in brief: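 72 h exposure of KB-3-1 cells (DMEM, 10% FBS) to DSHEA/TCM samples, concentration-response; cell viability measured as CellTiter-Glo luminescence after 30 min at room temperature.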
# [16] = target: Cytochrome P450 1A2 (Homo sapiens) (UniProt P05177); assay: qHTS for inhibitors of CYPIA2 against the NCATS DSHEA and TCM libraries (AID 1919976); conditions: recombinant CYP1A2 enzyme activity, luminescence; further: potency means the concentration at half of the fitted maximal effect
# Method in brief: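 CYP1A2 + luciferin substrate, 100 mM KPO4-type buffer; cmpd 15 min RT; 1x NADPH regen, 30-45 min RT dark; detection reagent 30 min RT; luminescence. Minus-enzyme wells as background; furafylline intraplate control.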
# [17] = qHTS Counterscreen for compound interference against the NCATS DSHEA and TCM libraries (AID 1919978); conditions: firefly luciferase detection reagent interference, luminescence
# Method in brief: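 Read-out is luminescence after 30 min at RT with luciferin detection reagent. Before that, compounds (19.5 nM to 39.8 uM final) sat 15 min at RT with 1 uM D-luciferin or 100 mM potassium phosphate buffer. PTC124 served as intraplate control.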
# [18] = Dual reporter qHTS for agonist of Pregnane X Receptor (hPXR) against the NCATS DSHEA and TCM libraries: Fluorescence readout (AID 1920058)
# Method in brief: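 HepG2 hPXR-Luc, 2000 cells/well, 5 h attach; cpds ~24 h, 37 °C/5% CO2; CellTiter-Fluor 1 h; fluor. Ex/Em 405/540 nm = viability.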
# [19] = target: Nuclear receptor subfamily 1 group I member 2 (Homo sapiens) (UniProt O75469); assay: Dual reporter qHTS for agonist of Pregnane X Receptor (hPXR) against the NCATS DSHEA and TCM libraries: Luminescence readout (AID 1920059)
# Method in brief: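 hPXR-Luc HepG2 cells, 2000/well in 5% charcoal-stripped FBS medium, attached 5 h, then exposed 24 h at 37C to compounds. Viability by CellTiter-Fluor, then luciferase luminescence with ONE-Glo.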
# [20] = qHTS to identify inhibitors of the type 1 interferon - major histocompatibility complex class I in skeletal muscle: primary screen against the NCATS Mechanism Interrogation Plate v5.0 (MIPE) Libary (AID 1347411); further: nearly all actives have a fitted effect of over 65% in size
# Method in brief: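 Luminescence from HiBiT-tagged endogenous HLA-B*08:01 served as the MHC class I read-out. CRISPR-engineered C25cl48 human myoblasts received 4.0 ng/ml IFN-beta plus compound for 24 hrs, with an 11-point, 1:3 series topping at 46 uM final.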
# Sequence of Cytochrome P450 2D6 (Homo sapiens) (P10635 whole entry, looked up): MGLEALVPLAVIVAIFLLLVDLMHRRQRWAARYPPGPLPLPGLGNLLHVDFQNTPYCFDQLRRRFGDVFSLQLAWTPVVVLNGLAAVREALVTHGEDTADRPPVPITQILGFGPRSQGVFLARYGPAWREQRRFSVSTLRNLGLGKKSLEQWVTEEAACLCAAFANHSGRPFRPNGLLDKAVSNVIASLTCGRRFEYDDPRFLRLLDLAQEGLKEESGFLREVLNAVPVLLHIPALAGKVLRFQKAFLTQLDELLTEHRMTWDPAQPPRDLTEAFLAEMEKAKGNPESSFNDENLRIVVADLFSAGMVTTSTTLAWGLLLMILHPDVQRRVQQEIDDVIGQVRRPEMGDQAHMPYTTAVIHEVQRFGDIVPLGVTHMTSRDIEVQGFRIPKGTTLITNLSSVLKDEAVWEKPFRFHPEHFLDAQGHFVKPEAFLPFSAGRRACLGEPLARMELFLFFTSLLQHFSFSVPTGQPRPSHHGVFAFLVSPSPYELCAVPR
# Sequence of Nicotinamide N-methyltransferase (Homo sapiens) (P40261 whole entry, looked up): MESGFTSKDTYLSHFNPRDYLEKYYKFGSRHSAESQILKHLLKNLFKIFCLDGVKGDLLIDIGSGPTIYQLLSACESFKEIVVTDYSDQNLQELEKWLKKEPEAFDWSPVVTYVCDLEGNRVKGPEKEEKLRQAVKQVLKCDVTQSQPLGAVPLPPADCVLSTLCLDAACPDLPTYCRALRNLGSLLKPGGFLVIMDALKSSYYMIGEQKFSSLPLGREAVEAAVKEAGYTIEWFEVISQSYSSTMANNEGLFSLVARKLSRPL
# Sequence of Nuclear receptor subfamily 1 group I member 2 (Homo sapiens) (O75469 whole entry, looked up): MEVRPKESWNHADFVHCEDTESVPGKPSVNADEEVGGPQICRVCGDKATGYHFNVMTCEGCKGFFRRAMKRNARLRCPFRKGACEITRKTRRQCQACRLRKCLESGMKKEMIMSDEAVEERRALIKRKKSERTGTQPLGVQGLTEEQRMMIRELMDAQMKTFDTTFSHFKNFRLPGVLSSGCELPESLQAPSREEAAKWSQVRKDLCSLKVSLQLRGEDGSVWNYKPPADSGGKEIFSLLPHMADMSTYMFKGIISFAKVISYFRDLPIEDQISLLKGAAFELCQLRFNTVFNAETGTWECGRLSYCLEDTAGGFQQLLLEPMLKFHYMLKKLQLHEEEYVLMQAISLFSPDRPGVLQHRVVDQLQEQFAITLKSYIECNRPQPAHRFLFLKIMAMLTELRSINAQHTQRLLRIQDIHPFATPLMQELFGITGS
# Sequence of Cytochrome P450 2C19 (Homo sapiens) (P33261 whole entry, looked up): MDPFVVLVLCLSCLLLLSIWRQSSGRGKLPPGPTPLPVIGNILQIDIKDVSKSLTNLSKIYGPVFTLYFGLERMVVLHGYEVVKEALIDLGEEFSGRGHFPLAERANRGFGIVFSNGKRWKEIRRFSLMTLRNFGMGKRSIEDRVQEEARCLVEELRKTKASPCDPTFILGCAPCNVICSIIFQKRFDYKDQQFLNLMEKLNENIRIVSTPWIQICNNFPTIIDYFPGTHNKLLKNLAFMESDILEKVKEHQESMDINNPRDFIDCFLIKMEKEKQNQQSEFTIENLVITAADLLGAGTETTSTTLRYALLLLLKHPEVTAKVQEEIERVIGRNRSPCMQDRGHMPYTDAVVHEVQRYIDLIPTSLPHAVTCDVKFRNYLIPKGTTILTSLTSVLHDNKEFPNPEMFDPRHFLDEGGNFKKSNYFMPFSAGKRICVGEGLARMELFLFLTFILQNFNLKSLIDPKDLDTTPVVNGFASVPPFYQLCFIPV
# Sequence of Cytochrome P450 2C9 (Homo sapiens) (P11712 whole entry, looked up): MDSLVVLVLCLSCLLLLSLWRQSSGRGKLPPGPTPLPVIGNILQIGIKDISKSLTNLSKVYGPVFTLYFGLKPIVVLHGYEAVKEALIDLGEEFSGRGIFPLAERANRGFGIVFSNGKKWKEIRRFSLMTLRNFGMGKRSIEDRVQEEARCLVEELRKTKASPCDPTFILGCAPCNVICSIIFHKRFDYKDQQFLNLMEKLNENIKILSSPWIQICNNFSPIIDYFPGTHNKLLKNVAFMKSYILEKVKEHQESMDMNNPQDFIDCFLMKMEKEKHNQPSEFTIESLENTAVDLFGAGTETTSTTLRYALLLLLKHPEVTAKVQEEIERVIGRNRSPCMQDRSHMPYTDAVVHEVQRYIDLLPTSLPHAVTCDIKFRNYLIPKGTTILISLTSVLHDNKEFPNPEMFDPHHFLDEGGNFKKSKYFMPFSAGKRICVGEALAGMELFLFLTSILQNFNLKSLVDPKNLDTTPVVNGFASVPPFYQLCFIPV
# Sequence of Cytochrome P450 1A2 (Homo sapiens) (P05177 whole entry, looked up): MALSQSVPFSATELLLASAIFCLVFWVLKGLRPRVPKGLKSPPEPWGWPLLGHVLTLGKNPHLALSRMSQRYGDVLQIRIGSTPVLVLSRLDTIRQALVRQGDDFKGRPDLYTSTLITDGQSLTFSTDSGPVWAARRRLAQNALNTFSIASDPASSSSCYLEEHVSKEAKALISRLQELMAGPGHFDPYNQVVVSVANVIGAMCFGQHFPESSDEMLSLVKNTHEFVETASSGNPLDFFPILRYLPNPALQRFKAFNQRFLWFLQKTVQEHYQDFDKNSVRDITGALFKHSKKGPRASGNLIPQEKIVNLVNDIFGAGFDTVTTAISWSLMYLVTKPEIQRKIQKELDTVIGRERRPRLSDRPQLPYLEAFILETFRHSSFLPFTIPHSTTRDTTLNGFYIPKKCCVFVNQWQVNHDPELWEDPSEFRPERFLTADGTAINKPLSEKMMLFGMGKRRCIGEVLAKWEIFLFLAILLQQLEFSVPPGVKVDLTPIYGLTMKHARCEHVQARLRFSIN
# Sequence of Phenylethanolamine N-methyltransferase (Homo sapiens) (P11086 whole entry, looked up): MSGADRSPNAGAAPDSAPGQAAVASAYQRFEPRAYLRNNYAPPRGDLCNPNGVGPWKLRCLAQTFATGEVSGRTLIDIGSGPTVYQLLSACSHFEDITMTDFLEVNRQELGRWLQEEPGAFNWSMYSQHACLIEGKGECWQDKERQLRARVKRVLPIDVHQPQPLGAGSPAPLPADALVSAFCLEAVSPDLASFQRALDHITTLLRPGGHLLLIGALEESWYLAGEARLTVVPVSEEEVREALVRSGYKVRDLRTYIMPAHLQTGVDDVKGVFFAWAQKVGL
# Sequence of Catechol O-methyltransferase (Homo sapiens) (P21964 whole entry, looked up): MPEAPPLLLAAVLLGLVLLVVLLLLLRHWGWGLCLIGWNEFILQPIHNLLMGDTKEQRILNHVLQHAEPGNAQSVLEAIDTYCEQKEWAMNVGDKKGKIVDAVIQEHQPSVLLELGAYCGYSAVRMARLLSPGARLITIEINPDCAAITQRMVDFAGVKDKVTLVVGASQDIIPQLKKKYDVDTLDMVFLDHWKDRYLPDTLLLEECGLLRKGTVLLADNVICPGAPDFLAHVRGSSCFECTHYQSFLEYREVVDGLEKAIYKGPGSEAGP
# Sequence of Cytochrome P450 3A4 (Homo sapiens) (P08684 whole entry, looked up, canonical isoform): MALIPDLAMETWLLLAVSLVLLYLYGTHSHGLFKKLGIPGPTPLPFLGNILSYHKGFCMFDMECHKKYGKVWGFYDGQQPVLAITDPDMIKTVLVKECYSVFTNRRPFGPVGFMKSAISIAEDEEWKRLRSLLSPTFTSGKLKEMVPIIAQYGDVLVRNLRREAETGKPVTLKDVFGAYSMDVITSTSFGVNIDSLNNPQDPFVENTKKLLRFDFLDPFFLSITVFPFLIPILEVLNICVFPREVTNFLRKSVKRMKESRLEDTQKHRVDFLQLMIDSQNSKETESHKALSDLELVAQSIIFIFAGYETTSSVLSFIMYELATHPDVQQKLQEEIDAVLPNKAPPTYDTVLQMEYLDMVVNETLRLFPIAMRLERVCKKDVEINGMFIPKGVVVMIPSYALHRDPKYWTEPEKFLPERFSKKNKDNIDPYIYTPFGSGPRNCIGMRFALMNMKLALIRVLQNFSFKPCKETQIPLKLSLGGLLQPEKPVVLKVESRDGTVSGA
smiles,measurement,setting,value
COc1cc(C(=O)O)ccc1NC(=O)[C@@H]1N[C@@H](CC(C)(C)C)[C@](C#N)(c2ccc(Cl)cc2F)[C@H]1c1cccc(Cl)c1F,Potency,[1],inactive
same,Potency,[2],0.209 µM (active)
same,activity,[3],-3.62%
same,Potency,[4],34.1 µM (active)
same,activity,[5],-47.6%
same,activity,[6],-14.4%
O=C(OC[C@H]1O[C@@H](OC(=O)c2cc(O)c(O)c(O)c2)[C@H](OC(=O)c2cc(O)c(O)c(O)c2)[C@@H](OC(=O)c2cc(O)c(O)c(O)c2)[C@@H]1OC(=O)c1cc(O)c(O)c(O)c1)c1cc(O)c(O)c(O)c1,Potency,[7],inactive
same,outcome,[8],inactive
same,outcome,[9],inactive
same,outcome,[10],inactive
same,Potency,[11],7.08 µM (active)
same,Potency,[12],14.1 µM (active)
same,Potency,[13],6.31 µM (active)
same,Potency,[14],3.98 µM (active)
same,outcome,[15],inactive
same,Potency,[16],3.55 µM (active)
same,max response,[17],0.413% (inactive)
same,outcome,[18],inactive
same,outcome,[19],inactive
CN(C)c1cc(NC(=O)CNC(C)(C)C)c(O)c2c1C[C@H]1C[C@H]3[C@H](N(C)C)C(=O)C(C(N)=O)=C(O)[C@]3(O)C(=O)C1=C2O,Potency,[20],inactive
same,Potency,[7],inactive
CC1c2cccc(O)c2C(O)=C2C(=O)C3(O)C(O)=C(C(N)=O)C(=O)C(N(C)C)C3C(O)C21 (configuration not stated),Potency,[20],inactive

# — PubChem BioAssay (NCATS)
